Laboratory results published in the supplement of paper PMC10732440.
± gives the standard deviation of the averaged measurements.

These compounds were tested on Caenorhabditis elegans N2 infected with Nematocida parisii ERTm1 (assay: progeny production relative to DMSO uninfected control; higher = more progeny despite microsporidia infection (inhibition of infection with low host toxicity)). Details: infection time 6 days; 40 µM.
Method in brief: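 Progeny production is reported as a percentage of spore-free vehicle wells and averaged across replicates. It was measured after bleach-synchronised wild-type C. elegans L1 larvae (100 per well) spent 6 days shaking at 21°C in K-medium with E. coli OP50, 15,000 N. parisii spores/μL and compound at 100 μM or 40 μM in 1% DMSO. Counting used Rose Bengal staining, flatbed scanning and WorMachine, and each compound and dose was tested three times.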
Compound `CCCCc1ccc(S(=O)(=O)Nc2cc(C)on2)cc1` has a progeny production of 7.98 ± 1.1%. In the case of `Nc1cccc(-c2nc(N)nc(NC3Cc4ccccc4C3)n2)c1`, the progeny production is reported as 8.19 ± 3.8%. `C[C@@H](O)[C@H](N)C(=O)NS(=O)(=O)c1cccc(-c2ccc3[nH]ncc3c2)c1` was tested, and the progeny production was 3.15 ± 1.8%. For `CCc1nc(N)nc(N)c1C#CC(C)c1cc(OC)cc(-c2ccncc2)c1` (stereo not given), the progeny production was 5.28 ± 2.2%. `C=C[C@]1(C)C[C@@H](OC(=O)CS[C@@H]2C[C@H]3CC[C@@H](C2)N3C)[C@]2(C)[C@H](C)CC[C@]3(CCC(=O)[C@H]32)[C@@H](C)[C@@H]1O` gave a progeny production of 11.3 ± 8.7%. For `CCc1c(O)nc2ccc(F)cc2c1OCC1CCC1`, the progeny production was 6.76 ± 3.3%. For `O=C(NC(=O)N1CCCc2ccccc21)c1ccc(Cl)cc1Cl`, the progeny production was 3.48 ± 1.1%. For `Cc1cc(CCOc2c(C)cc(-c3nnn(C)n3)cc2C)on1`, the progeny production was 4.64 ± 1.1%. `Nc1nc2c(ncn2COC(CO)CO)c(=O)[nH]1` showed a progeny production of 7.03 ± 4.7%. `CN1CCN(c2ccc3[nH]c(-c4ccc5[nH]c(-c6ccc(O)cc6)nc5c4)nc3c2)CC1` was tested, and the progeny production was 6.36 ± 1.4%. `O=C(N[C@H](CCS)C(=O)N[C@H](Cc1ccccc1)C(=O)O)c1cc2ccccc2[nH]1` showed a progeny production of 6.68 ± 3.5%. For `O=C(CCCC(F)(F)F)N1CCC(c2nc(-c3nccs3)no2)CC1`, the progeny production was 5.21 ± 1.1%. For `O=C1CCC(N2C(=O)c3ccccc3C2=O)C(=O)N1` (stereo not given), the progeny production was 9.53 ± 5.1%. Work on `O=P(O)(O)C(CCCc1cccc(Oc2ccccc2)c1)S(=O)(=O)O` (stereo not given) yielded a progeny production of 5.45 ± 0.36%. For `O=C(c1cc(O)nc2ccccc12)N1CCN(c2ccccc2)CC1`, the progeny production was 5.44 ± 4.1%. Compound `C=CCc1cc(Cc2cnc(N)nc2N)cc(OC)c1O` has a progeny production of 3.9 ± 1.6%. `CN(C)c1[nH]c(=O)ncc1F` was tested, and the progeny production was 3.57 ± 3.5%. For `CC#C[C@]1(O)CC[C@H]2[C@@H]3CCC4=CC(=O)CCC4=C3[C@@H](c3ccc(N(C)C)cc3)C[C@@]21C`, the progeny production was 4.64 ± 1.1%. For `CCNC(=O)Nc1cc(-c2ccccc2)c(-c2cncc(C(=O)O)c2)cn1`, the progeny production was 3.89 ± 0.4%. Compound `CCCCCCCc1[nH]c2ccccc2c(=O)c1O` has a progeny production of 7.38 ± 1.2%. `C[C@H]1[C@@H](c2cccc(C(F)(F)F)c2)OC(=O)N1C(=O)NCc1cncc2ccccc12` gave a progeny production of 2.28 ± 1.4%. `N[C@@H]1CN(c2c(F)cc3c(=O)c(C(=O)O)cn([C@@H]4C[C@@H]4F)c3c2Cl)CC12CC2` showed a progeny production of 9.37 ± 3.9%. For `Clc1cc2nc(C3CCNCC3)n(Cc3ccc(CNCCc4c[nH]cn4)cc3)c2cc1Cl`, the progeny production was 7.61 ± 2.7%. `CCC(C)(C)c1ccc(CC(C)CN2C[C@@H](C)O[C@@H](C)C2)cc1` (stereo not given in full) gave a progeny production of 4.64 ± 0.33%. In the case of `Nc1nnnn1CCOc1c2[nH]c3ccc(Cl)cc3c2cc2c1[nH]c1ccc(Cl)cc12`, the progeny production is reported as 5.74 ± 5.8%. `CC1CN(c2ncnc3c2c(-c2ccccc2)cn3-c2ccc(F)cc2)CC(C)O1` (stereo not given) showed a progeny production of 4.39 ± 1.6%. Compound `O=[N+]([O-])/C(Br)=C/c1ccc(Br)o1` has a progeny production of 5.77 ± 1.4%. Compound `O=[N+]([O-])c1cn2c(n1)OC[C@@H](OCc1ccc(OC(F)(F)F)cc1)C2` has a progeny production of 7.03 ± 0.77%. For `Cn1cc(NC(=O)c2cc(NC(=O)c3ccc(/C=C/c4cnc5ccccc5c4)cc3)cn2C)cc1C(=O)NCCN1CCOCC1`, the progeny production was 7.6 ± 3.5%. `CC(C)Nc1ncnc2c1cnn2-c1ccc(Cl)cc1` gave a progeny production of 8.31 ± 1.1%. Work on `O=c1nc(N2CCN(CC3CCCCC3)CC2)sc2c([N+](=O)[O-])cc(C(F)(F)F)cc12` yielded a progeny production of 4.77 ± 2.5%. `CSC[C@H]1CN(Cc2c[nH]c3c(N)ncnc23)C[C@@H]1O` was tested, and the progeny production was 8.02 ± 2.9%. `CCc1cc(O)c(Oc2ccc(C(N)=O)cc2F)cc1F` gave a progeny production of 3.13 ± 2.7%. Work on `O=C(Nc1cccc(C2=NCCN2)c1)c1ccc(-c2ccc(C(=O)Nc3cccc(C4=NCCN4)c3)cc2)cc1` yielded a progeny production of 7.71 ± 2.9%. Work on `N#Cc1cc([N+](=O)[O-])ccc1Oc1ccccc1Cl` yielded a progeny production of 5.2 ± 2%. `O=C(Cc1ccccc1F)Nc1nc2ccccc2[nH]1` gave a progeny production of 4.94 ± 2.8%. For `NC(=O)c1ccc(I)c([N+](=O)[O-])c1`, the progeny production was 1.54 ± 0.63%. `COc1cc(Cc2cc(N)nc(N)n2)cc(OC)c1OC` showed a progeny production of 5.56 ± 1.2%. Compound `Cc1cccc(CC(=O)N[C@H]2CCOC2=O)c1` has a progeny production of 3.04 ± 0.7%. In the case of `COc1ccc(SCC(=O)N2c3ccccc3Sc3ccccc32)cc1`, the progeny production is reported as 5.84 ± 2.3%.

Same assay, conditions: infection time 6 days; 100 µM
`CCCCc1ccc(S(=O)(=O)Nc2cc(C)on2)cc1` was tested, and the progeny production was 25 ± 22%. `Nc1cccc(-c2nc(N)nc(NC3Cc4ccccc4C3)n2)c1` showed a progeny production of 20.6 ± 10%. In the case of `C[C@@H](O)[C@H](N)C(=O)NS(=O)(=O)c1cccc(-c2ccc3[nH]ncc3c2)c1`, the progeny production is reported as 20.2 ± 20%. Work on `CCc1nc(N)nc(N)c1C#CC(C)c1cc(OC)cc(-c2ccncc2)c1` (stereo not given) yielded a progeny production of 9.94 ± 7.4%. `C=C[C@]1(C)C[C@@H](OC(=O)CS[C@@H]2C[C@H]3CC[C@@H](C2)N3C)[C@]2(C)[C@H](C)CC[C@]3(CCC(=O)[C@H]32)[C@@H](C)[C@@H]1O` was tested, and the progeny production was 15.1 ± 6.1%. Compound `CCc1c(O)nc2ccc(F)cc2c1OCC1CCC1` has a progeny production of 16.2 ± 9.1%. `O=C(NC(=O)N1CCCc2ccccc21)c1ccc(Cl)cc1Cl` was tested, and the progeny production was 19.2 ± 21%. Work on `Cc1cc(CCOc2c(C)cc(-c3nnn(C)n3)cc2C)on1` yielded a progeny production of 8.74 ± 2.1%. Compound `Nc1nc2c(ncn2COC(CO)CO)c(=O)[nH]1` has a progeny production of 10.9 ± 4.7%. `CN1CCN(c2ccc3[nH]c(-c4ccc5[nH]c(-c6ccc(O)cc6)nc5c4)nc3c2)CC1` gave a progeny production of 15.4 ± 12%. For `O=C(N[C@H](CCS)C(=O)N[C@H](Cc1ccccc1)C(=O)O)c1cc2ccccc2[nH]1`, the progeny production was 11.3 ± 6.7%. For `O=C(CCCC(F)(F)F)N1CCC(c2nc(-c3nccs3)no2)CC1`, the progeny production was 8.6 ± 8.7%. In the case of `O=C1CCC(N2C(=O)c3ccccc3C2=O)C(=O)N1` (stereo not given), the progeny production is reported as 13.3 ± 8.9%. `O=P(O)(O)C(CCCc1cccc(Oc2ccccc2)c1)S(=O)(=O)O` (stereo not given) showed a progeny production of 8.22 ± 4.1%. Work on `O=C(c1cc(O)nc2ccccc12)N1CCN(c2ccccc2)CC1` yielded a progeny production of 9.85 ± 7.2%. `C=CCc1cc(Cc2cnc(N)nc2N)cc(OC)c1O` showed a progeny production of 12.4 ± 5.1%. In the case of `CN(C)c1[nH]c(=O)ncc1F`, the progeny production is reported as 14.8 ± 7.8%. `CC#C[C@]1(O)CC[C@H]2[C@@H]3CCC4=CC(=O)CCC4=C3[C@@H](c3ccc(N(C)C)cc3)C[C@@]21C` was tested, and the progeny production was 14.9 ± 4.7%. For `CCNC(=O)Nc1cc(-c2ccccc2)c(-c2cncc(C(=O)O)c2)cn1`, the progeny production was 28.1 ± 28%. `CCCCCCCc1[nH]c2ccccc2c(=O)c1O` gave a progeny production of 21.2 ± 19%. `C[C@H]1[C@@H](c2cccc(C(F)(F)F)c2)OC(=O)N1C(=O)NCc1cncc2ccccc12` showed a progeny production of 7.48 ± 6.2%. Compound `N[C@@H]1CN(c2c(F)cc3c(=O)c(C(=O)O)cn([C@@H]4C[C@@H]4F)c3c2Cl)CC12CC2` has a progeny production of 13.4 ± 6.8%. Work on `Clc1cc2nc(C3CCNCC3)n(Cc3ccc(CNCCc4c[nH]cn4)cc3)c2cc1Cl` yielded a progeny production of 10.3 ± 7.1%. Compound `CCC(C)(C)c1ccc(CC(C)CN2C[C@@H](C)O[C@@H](C)C2)cc1` (stereo not given in full) has a progeny production of 23 ± 23%. For `Nc1nnnn1CCOc1c2[nH]c3ccc(Cl)cc3c2cc2c1[nH]c1ccc(Cl)cc12`, the progeny production was 8.85 ± 7.7%. For `CC1CN(c2ncnc3c2c(-c2ccccc2)cn3-c2ccc(F)cc2)CC(C)O1` (stereo not given), the progeny production was 13.4 ± 13%. Compound `O=[N+]([O-])/C(Br)=C/c1ccc(Br)o1` has a progeny production of 26.4 ± 9.5%. With `O=[N+]([O-])c1cn2c(n1)OC[C@@H](OCc1ccc(OC(F)(F)F)cc1)C2` the progeny production was 11.4 ± 5.1%. `Cn1cc(NC(=O)c2cc(NC(=O)c3ccc(/C=C/c4cnc5ccccc5c4)cc3)cn2C)cc1C(=O)NCCN1CCOCC1` was tested, and the progeny production was 15.5 ± 5.6%. Compound `CC(C)Nc1ncnc2c1cnn2-c1ccc(Cl)cc1` has a progeny production of 4.15 ± 2.5%. `O=c1nc(N2CCN(CC3CCCCC3)CC2)sc2c([N+](=O)[O-])cc(C(F)(F)F)cc12` was tested, and the progeny production was 9.3 ± 5.1%. `CSC[C@H]1CN(Cc2c[nH]c3c(N)ncnc23)C[C@@H]1O` was tested, and the progeny production was 15.3 ± 10%. For `CCc1cc(O)c(Oc2ccc(C(N)=O)cc2F)cc1F`, the progeny production was 8.3 ± 5.3%. `O=C(Nc1cccc(C2=NCCN2)c1)c1ccc(-c2ccc(C(=O)Nc3cccc(C4=NCCN4)c3)cc2)cc1` was tested, and the progeny production was 27.6 ± 16%. `N#Cc1cc([N+](=O)[O-])ccc1Oc1ccccc1Cl` gave a progeny production of 14.5 ± 8.1%. `O=C(Cc1ccccc1F)Nc1nc2ccccc2[nH]1` gave a progeny production of 8.29 ± 4.9%. `NC(=O)c1ccc(I)c([N+](=O)[O-])c1` gave a progeny production of 10 ± 2.6%. With `COc1cc(Cc2cc(N)nc(N)n2)cc(OC)c1OC` the progeny production was 19.2 ± 12%. With `Cc1cccc(CC(=O)N[C@H]2CCOC2=O)c1` the progeny production was 6.81 ± 3.6%. `COc1ccc(SCC(=O)N2c3ccccc3Sc3ccccc32)cc1` was tested, and the progeny production was 14.1 ± 5.9%.
